# TTR transcr act = TTR transcription activators in neuroblastoma reporter cells, primary screen, cell-based, luminescence, SH-SY5Y, TTR promoter Gaussia luciferase | activation, % at 16.7 µM | 100% = recombinant luciferase protein wells | actives 1.3% (n = 92,000);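 active = activation above the mean of all tested compounds plus 3 SD, cut at about 9.5% in these data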;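 also: cells exposed to compounds for one day before reading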
# TTR inh HuH7 = TTR promoter reporter inhibitors in hepatoma cells, counter-screen for TTR transcription activator project, cell-based, luminescence, HuH7 hepatoma. HuH7 TTR promoter-Gaussia luciferase reporter. shares compounds with TTR transcr act. actives 4% (n = 1,100). inhibition, % at 16.7 µM. AID 1117279, 2014;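 active = average inhibition above the solvent-only control wells' mean plus 3 SD, cut at about 15% in these data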;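 also: inhibitors lower well luminescence so higher value means more inhibition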
# TTR up confirm = TTR transcription activators, retest, confirmation, cell-based, luminescence, SH-SY5Y, triplicate; shares compounds with TTR transcr act; SHSY5Y TTR promoter Gaussia luciferase; 100% = purified Lucia enzyme wells, no cells; activation, % at 16.7 µM; 1,100 tested, under 10 active; AID 1117280, 2014;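 active = mean activation above a set limit taken from the earlier primary screen, cut at about 11% in these data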
# A number is an active result; . = inactive. Shown is part of a subset that was picked to be rich in hits.
SMILES,TTR transcr act,others
O=C(C(=O)N1CCN(C/C=C/c2ccccc2)CC1)c1ccccc1,.,
COc1ccc(C(=S)N2CCCC2)cc1Br,.,
O=C(COC(=O)C1=COCCO1)Nc1cccc(S(=O)(=O)N2CCOCC2)c1,14,TTR inh HuH7=.;TTR up confirm=.
COc1ccccc1NS(=O)(=O)c1cc(NC(=O)c2cc(F)c(F)c(F)c2F)ccc1N1CCOCC1,27.4,TTR inh HuH7=.;TTR up confirm=.
CCSc1ccc([C@@H]2[C@H]3C(=O)N(C)C(=O)[C@H]3[C@]3(C(=O)OC)CCCCN23)cc1,.,
Cc1cc(S(=O)(=O)Cc2noc(-c3c(C)noc3C)n2)c(C)cc1Cl,.,
O=C(Nc1ccncc1NC(=O)c1cccc([N+](=O)[O-])c1)c1cccc([N+](=O)[O-])c1,.,
COc1ccc(S(=O)(=O)Nc2ccc(NC(C)=O)cc2)cc1,.,
COc1cccc(CNC(=O)N2CCN(S(=O)(=O)c3ccc(Cl)cc3)CC2)c1,.,
N#Cc1ccc(NC(=O)COC(=O)C2Cc3ccccc3CN2C(=O)c2ccccc2)cc1 (stereo not drawn),.,
CC(C)C[C@H](NC(=O)N1CC(=O)Nc2ccccc21)C(=O)N[C@@H](C(=O)O)c1ccccc1,.,
CC(Oc1ccccc1)C(=O)N1CCN=C1SCc1ccccc1 (stereo not drawn),12,TTR inh HuH7=29;TTR up confirm=.
O=C(C[C@H]1C[C@H]2c3cc(NC(=O)CC4CC4)ccc3O[C@H]2[C@H](CO)O1)NCc1ccccc1F,.,
Clc1cccc(Nc2nc(N3CCOCC3)nc(N3CCOCC3)n2)c1,.,
COc1ccc(/C=C/C(=O)NCc2ccc3c(c2)OCO3)cc1OC,.,
CCCNS(=O)(=O)c1ccc(OC)c(Cl)c1Cl,.,
COc1ccccc1NC(=O)CCC(=O)O,15,TTR inh HuH7=.;TTR up confirm=.
CCOC(=O)C1CCN(S(=O)(=O)c2ccc3c(c2)NC(=O)CS3)CC1,11,TTR inh HuH7=.;TTR up confirm=.
CC(Oc1ccc2c(-c3ccccc3)cc(=O)oc2c1)C(=O)N[C@H](Cc1c[nH]c2ccccc12)C(=O)O (stereo partly drawn),.,
CC(C)(C)c1cnnn1-c1ccc(NC(=O)c2ccc3c(c2)OCO3)cc1,.,
Cc1nn(C)c(C)c1/C=N/NC(=O)c1csc2ccccc12,.,
O=c1nc(-c2ccccc2)nc(-c2ccccc2)[nH]1,.,
COc1ccc2nc3oc(C(=O)NC4CCN(Cc5ccccc5)CC4)cc3cc2c1,.,
O=C(NC(=S)Nc1ccc2oc(-c3ccncc3)nc2c1)c1ccccc1F,.,
CCOc1ccc(OCC)c(NC(=O)C2CCCN(C(=O)c3ccc(Cl)cc3)C2)c1 (stereo not drawn),11.0,TTR inh HuH7=.;TTR up confirm=.
SMILES,TTR transcr act,others
Cc1ccc(-n2c(CSc3nc(C)cc(C)n3)n[nH]c2=S)cc1,26,TTR inh HuH7=.;TTR up confirm=.
CCC(CO)Nc1ccn2nc(-c3ccccc3)cc2n1 (stereo not drawn),26,TTR inh HuH7=.;TTR up confirm=.
O=C(NCCc1ccc(Cl)cc1)c1ccc(CS(=O)Cc2ccccc2Cl)o1 (stereo not drawn),15.1,TTR inh HuH7=.;TTR up confirm=.
CCCCOc1ccc(NC(=O)CCSc2nccn2C)cc1,.,
CC(=O)c1cccc(N(CC(=O)Nc2ccc(S(=O)(=O)N3CCCC3)cc2)S(C)(=O)=O)c1,.,
c1ccc(CNc2ccc(N3CCOCC3)cc2)cc1,.,
COCCN1C(=O)C(O)=C(C(C)=O)C1c1ccc(F)cc1 (stereo not drawn),.,
O=c1[nH]c2cc3c(cc2cc1C(c1nnnn1Cc1ccccc1)N1CCCc2ccccc21)OCO3 (stereo not drawn),.,
O=C(c1ccc(F)cc1)N(NC(=O)C(O)(c1ccccc1)c1ccccc1)c1ccccc1,.,
COc1ccc2oc(=O)c(C(=O)Nc3ccccc3O)cc2c1,.,
N#CC(CCc1ccccn1)c1ccccc1 (stereo not drawn),.,
O=C(NC(=O)c1ccccc1Cl)Nc1ccc(-c2cnco2)cc1,.,
Cc1cc(NC(=O)COc2ccc(C(C)(C)C)cc2)no1,.,
COc1ccc(NS(=O)(=O)c2ccc3c(c2)CCCN3C(C)=O)cc1,.,
COc1cc(NC(=O)CSc2nnc(-c3ccncc3)n2C2CCCCC2)ccc1NC(=O)c1ccco1,.,
COc1ccc(S(=O)(=O)N(C)C[C@H]2Oc3cc(Br)ccc3S(=O)(=O)N([C@H](C)CO)C[C@H]2C)cc1,28,TTR inh HuH7=.;TTR up confirm=.
O=C(Cn1cnc2c(nnn2Cc2ccc(F)cc2)c1=O)NCc1ccc(F)cc1,.,
COc1ccccc1NC(=S)NCCc1ccc(Cl)cc1,.,
Cc1ccccc1CN1CCN(CC(=O)NCc2ccco2)C1=O,.,
O=C(COc1ccc(-n2cnnn2)cc1)Nc1ccc(F)c(F)c1,13,TTR inh HuH7=.;TTR up confirm=.
O=C(N=C1SC2CS(=O)(=O)CC2N1Cc1ccccc1)C1CC1 (stereo not drawn),.,
O=C(Nc1ccccc1C(=O)N1CCN(c2cccc(Cl)c2)CC1)C1=CSCCO1,.,
COc1ccc(C(=O)COc2cccc(NC(=O)c3ccco3)c2)cc1,.,
Cc1cc(Cl)ccc1NC(=O)Cn1cncn1,.,
O=C(CN1C(=O)S/C(=C\c2ccccn2)C1=O)Nc1ccc(F)cc1,.,
SMILES,TTR transcr act,others
Nc1c(N(Cc2ccccc2)C(=O)COc2ccc(F)cc2)c(=O)[nH]c(=O)n1Cc1ccccc1,.,
COc1cccc(C2c3c(ncn(-c4ccccc4)c3=N)Oc3ccc4ccccc4c32)c1OC (stereo not drawn),.,
O=C(CC1CC2CCC1C2)NCc1cccs1 (stereo not drawn),18,TTR inh HuH7=.;TTR up confirm=.
CC(C)(C)N(Cc1ccccc1)C(=O)COC(=O)c1ccc2ccccc2n1,.,
CCC(C)(C(=O)NC1CCCCC1)N(CC1CCCO1)C(=O)c1ccccn1 (stereo not drawn),.,
CCN(C[C@H]1N[C@@](Cc2ccccc2)(C(=O)OC)[C@H]2C(=O)N(Cc3ccccc3)C(=O)[C@@H]12)C(C)=O,12,TTR inh HuH7=.;TTR up confirm=.
c1ccc(CNC23CC4CC(CC(C4)C2)C3)nc1,.,
C[C@@H]1CN([C@@H](C)CO)C(=O)c2cccc(NS(C)(=O)=O)c2O[C@H]1CN(C)Cc1ccc(C(=O)O)cc1,.,
CCn1cnc2cc(NCc3cccc(OC)c3O)ccc21,.,
COc1ccc(C(=O)COC(=O)C(CCSC)NS(=O)(=O)c2ccc(Cl)cc2)cc1 (stereo not drawn),.,
Cn1c(=O)c(-c2ccccc2)c(O)c2ccccc21,.,
COc1ccc(CCNC(=O)C2CCN(S(=O)(=O)c3ccc(SC)cc3)CC2)cc1,.,
O=C(C1CC1)N1CCN=C1SCc1ccccc1,.,
C[C@@H]1CN(C(=O)c2nc3ccc(Cl)cn3c2CN2CCc3sccc3C2)C[C@H](C)O1,.,
COc1ccc(NC(=O)CCN2C(=O)NC3(CCCC3)C2=O)cc1Cl,.,
CCCCn1c(SCC(=O)Nc2oc(C)c3c(C)n[nH]c(=O)c23)nc2cc(S(N)(=O)=O)ccc21,.,
CC(c1cccs1)N(C)Cc1nc(CCc2ccccc2)no1 (stereo not drawn),.,
CC1CCN(CC(=O)NNC(=O)c2cccc(Br)c2)CC1,.,
O=C(NC1CCC(O)CC1)c1cc(-c2ccc(Cl)cc2)nc2ccccc12 (stereo not drawn),.,
O=C(CCl)NCCCN(C(=O)C(Cl)Cl)c1ccc([N+](=O)[O-])cc1,.,
CC(C)c1ccc(S(=O)(=O)N2CCN(C(=O)c3ccco3)CC2)cc1,.,
COc1ccc(/C=C/c2nnc(NC(=O)COc3cccc(C)c3)s2)cc1,.,
CN(Cc1ccc(Cl)cc1Cl)C(=O)Cc1ccc(S(=O)(=O)N2CCOCC2)s1,20,TTR inh HuH7=.;TTR up confirm=.
CC(C)n1c(Sc2nccn2C)nc2c1c(=O)n(C)c(=O)n2C,.,
Cc1ccc(NC(=O)OC2CC3CC2[C@H]2CCCCN2[C@H]3Cc2ccccc2)cc1 (stereo partly drawn),.,
CCC(C(=O)NCc1ccccc1)n1c(-c2cccs2)nc2ccccc21 (stereo not drawn),11,TTR inh HuH7=.;TTR up confirm=.
O=S(=O)(NNc1nccc(C(F)(F)F)n1)c1cccc(Cl)c1Cl,.,
COc1ccc(C2CC(=O)C3=C(C2)Nc2ccccc2N(C(=O)CCC(=O)O)C3c2ccc(F)cc2)cc1 (stereo not drawn),102,TTR inh HuH7=.;TTR up confirm=.
O=C(Nc1ccc2c(c1)OCO2)c1ccc(Br)o1,.,
